Screens (PubChem BioAssay)
Rows were chosen to be rich in hits. Some 1.8% of all compounds tested hit in one or more screens of this group.
TrxR1 inh = qHTS Assay for Inhibitors of Mammalian Selenoprotein Thioredoxin Reductase 1 (TrxR1): qHTS; Potency, µM (highest dose often 114 µM), inactives show at the top dose activity change, negative = inhibition, hits mostly inhibitors; Thioredoxin reductase 1, cytoplasmic (Rattus norvegicus), O89049; recombinant rTrxR1, NADPH fluorescence consumption, selenite substrate; AID 588453, 2011; hit rate 1% among 390,000; further: on the % scale 0 is the no-effect control and ±100 the full control effect; nearly all actives have a fitted effect of over 65% in size
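Rat TrxR1 (90 nM in the dispensed reagent) was pre-reduced with 400 uM NADPH for 5 min at room temperature, then incubated with compound for 15 min. After 400 uM selenite was added, NADPH fluorescence (Ex 340/Em 450 nm) was followed for 8 min.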
VDR inh = Inhibitors of the vitamin D receptor (VDR): qHTS | Vitamin D3 receptor (Homo sapiens), P11473 | VDR-SRC2-3 peptide fluorescence polarization, 2 h | Potency, µM, without a hit: max response, negative = inhibition, most hits filed as inhibitors | hit rate 0.93% among 400,000 | AID 504847, 2011; further: on the % scale 0 is the no-effect control and ±100 the full control effect
Target sequence (P11473 whole entry, looked up): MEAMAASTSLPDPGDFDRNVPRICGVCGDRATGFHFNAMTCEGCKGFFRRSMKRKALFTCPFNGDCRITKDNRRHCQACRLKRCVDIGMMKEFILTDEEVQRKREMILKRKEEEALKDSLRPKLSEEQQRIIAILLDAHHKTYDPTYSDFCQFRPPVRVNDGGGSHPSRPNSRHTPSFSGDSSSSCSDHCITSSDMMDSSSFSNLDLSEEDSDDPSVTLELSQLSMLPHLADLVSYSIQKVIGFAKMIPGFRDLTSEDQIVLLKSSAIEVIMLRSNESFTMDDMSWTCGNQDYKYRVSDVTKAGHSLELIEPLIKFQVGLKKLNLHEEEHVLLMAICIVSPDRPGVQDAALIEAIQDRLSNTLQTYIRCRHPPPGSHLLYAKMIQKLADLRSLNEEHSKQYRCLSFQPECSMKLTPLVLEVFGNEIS
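The screen uses fluorescence polarization to detect compounds that interfere with recruitment of the SRC2-3 coactivator peptide to VDR; plates are read after 2 h at room temperature.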
Vif-APOBEC3F blk = qHTS for Inhibitors of Vif-A3F Interactions: qHTS; HeLa A3F-eYFP + Vif (tagged APOBEC3F with the HIV-1 protein that degrades it), YFP fluorescence increase; Potency, µM (highest dose often 46.1 µM), for inactives: at the top dose activity, negative = active; hit rate 0.2% among 390,000; AID 602313, 2012; further: % of control where 0% means no effect; nearly all actives have a fitted effect of over 65% in size
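Fluorescence increase (Ex 488/Em 500-530) after overnight compound treatment at 37 deg C flags inhibition of Vif-driven A3F-eYFP loss in stable HeLa A3F-eYFP/Vif cells seeded overnight beforehand.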
Vif-APOBEC3G blk = qHTS for Inhibitors of Vif-A3G Interactions: qHTS; HeLa A3G-eYFP + Vif (tagged APOBEC3G with the HIV-1 protein that degrades it), YFP fluorescence, overnight; Potency, µM (series often up to 46.1 µM), without a hit: at the highest dose activity, negative = active, most hits filed as inhibitors; hit rate 0.076% among 410,000; further: on the % scale 0 is the no-effect control and ±100 the full control effect; nearly all actives have a fitted effect of over 60% in size
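HeLa cells stably expressing Vif and C-terminally eYFP-tagged A3G, seeded overnight at 37 deg C, then exposed to compound by pintool overnight at 37 deg C. Rise in yellow fluorescence (Ex 488/Em 500-530, Acumen) marks blocked Vif-driven A3G degradation.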
TrxR1 substrate = qHTS Assay for Substrates of Mammalian Selenoprotein Thioredoxin Reductase 1 (TrxR1): qHTS; Thioredoxin reductase 1, cytoplasmic (Rattus norvegicus), O89049; purified TrxR1 substrate turnover, NADPH consumption readout; Potency, µM (series often up to 114 µM), inactives show at the top dose activity change, negative = substrate turnover; hit rate 0.01% among 390,000; further: on the % scale 0 is the no-effect control and ±100 the full control effect; nearly all actives have a fitted effect of over 50% in size
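Rat TrxR1, dispensed at 90 nM, was prereduced with 400 uM NADPH (final) for 5 min at ~22 deg C, then incubated with compound 15 min before 400 uM selenite. A first-read NADPH fluorescence drop versus no-compound background flagged substrates.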
* hit, by the source's call; ? = inconclusive; / = not tested or not shown; [ ] = another dose, or the depositor's remark. The call rests on the fitted dose curve; in most records, active means well fitted curve in the direction sought with a large enough effect; inconclusive means small, poorly fitted or top-dose-only effect, or another doubt; inactive means no such curve, though single readings can be large; an effect the other way counts as inactive or inconclusive. Potency means the concentration at half of the fitted maximal effect.

SMILES	TrxR1 inh	VDR inh	Vif-APOBEC3F blk	Vif-APOBEC3G blk	TrxR1 substrate
Cc1ccc(/C=C2/C(=O)NC(=O)N(CC3CCCO3)C2=O)s1 (configuration not stated)	50µM*	?	-20%	-3%	-1%
COc1cc(C=C2C(=O)NC(=O)NC2=O)ccc1OS(=O)(=O)c1ccccc1[N+](=O)[O-]	6.3µM*	45µM*	1%	1%	5%
ClCCN(CCCl)c1ccc(/C=C/c2sc3ccccc3[n+]2CCCCI)cc1	-30%	/	/	?	-4%
CCCCC/C=C\C/C=C\C/C=C\C/C=C\CCCC(N)=O	/	-1%	/	/	/
CN(C)c1ccc(C(=O)c2ccc(N(C)C)cc2)cc1	-7%	-13%	-4%	?	-9%
CN(C(=O)Cc1ccc(Cl)c(Cl)c1)C(CN1CCCC1)c1cccc(N=C=S)c1 (configuration not stated)	/	-5%	/	/	/
O=C(Nc1ccc2nc(SCC(=O)N3CCCc4ccccc43)sc2c1)c1cccc(F)c1	39%	-2%	-5%	-6%	10%
COC(=O)C(O)(c1ccc(N(C)C(=O)c2cccs2)cc1)C(F)(F)F (configuration not stated)	26%[57.1 µM]	50µM*	4%	2%	5%[57.1 µM]
O=C1NC(=O)N(CCc2ccc(F)cc2)C(=O)/C1=C\C=C\c1ccccc1	-24%	?	?	-5%	-12%
CC(C)CCNC(=O)c1c(N)n(Cc2ccc3c(c2)OCO3)c2nc3ccccc3nc12	48%	89µM*	-6%	1%	84%
O=C(Nc1cccc(F)c1)N1CCCC2(CCN(C(=O)Oc3ccccc3)CC2)C1	/	11%	/	/	/
Cc1cc(N2CCCCC2)ccc1C=C1C(=O)N(C)C(=S)N(C)C1=O	11µM*	?	-2%	-9%	-1%
O=C(Nc1ccc(Cl)c(Cl)c1)c1ccco1	-7%[57.1 µM]	2%	-2%	-6%	-4%[57.1 µM]
CCC(C=C[C@@H]1OC(=O)C=C[C@H]1C)=C[C@H](C)CC=CC(C)=C[C@@H](C)C(=O)[C@@H](C)[C@H](O)[C@@H](C)CC(C)=CC(=O)O	/	1.6µM*	/	/	/
O=C1NC(=O)N(Cc2ccccc2)C(=O)/C1=C/c1cnc(-c2ccccc2)nc1	6.3µM*	25µM*	?	?	-2%[57.1 µM]
Cc1ccc2cc(C=C(C#N)C#N)c(Cl)nc2c1	25µM*	35µM*	?	-21%	-3%
CCC(C)N1C(=O)/C(=C\c2ccc(N3CCCCCC3)cc2)C(=O)NC1=S (configuration not stated)	8.9µM*	-8%	22µM*	-1%	5%[57.1 µM]
Cc1ccccc1-n1c(/C=C/c2c(C)[nH]c3ccccc23)nc2ccccc2c1=O	?	-4%	-7%	-15%	-14%
Cn1cc(/C=C2\C(=O)NC(=O)N(c3ccccc3)C2=O)c2ccccc21	-25%	27%	?	?	-15%
CC1(C)C(=O)C=C[C@@]2(C)C1=C(O)C(=O)[C@@]1(C)C2CC[C@@]2(C)C(c3ccoc3)C[C@H]3O[C@@]321 (some centres not stated)	/	7.9µM*	/	/	/
CCN1C(=O)NC(=O)/C(=C\c2cn(CC(=O)N3CCCCC3C)c3ccccc23)C1=O (configuration not stated)	20µM*	2%	-12%	-8%	-5%
CNc1cc(Cl)c2nonc2c1[N+](=O)[O-]	0.35µM*	35µM*	6%	-8%	-2%[57.1 µM]
CCCCCCCCCC(=O)O[C@H]1CC[C@H]2[C@@H]3CCC4=CC(=O)CC[C@]4(C)[C@H]3CC[C@]12C	/	0%	/	/	/
NC(=O)CF	/	1%	/	/	/
Cn1ncc2c(NCc3ccco3)ncnc21	?	/	/	0%	5%
Nc1nc(/C(=C/CC(=O)O)C(=O)NC2C(=O)N3C(C(=O)O)=CCSC23)cs1 (configuration not stated)	/	50µM*	/	/	/
CN1/C(=C\C=C2C(=O)NC(=O)NC2=O)C(C)(C)c2ccccc21	?	-15%	11µM*	?	?
COCOC1CCC2C3CCC4=CC(=O)CCC4=C3C=CC12C (configuration not stated)	40µM*	-1%	5%	-5%	3%
